The list is not random: actives were taken first. Their share in the collection is about 7%.
AHR act – human AHR activation | P35869 | activation, % at 5 µM | 320,000 compounds, 2.5% hits | AHR-responsive luciferase reporter cells, luminescence; in the data active = activation above about 47%;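 note: 0% = vehicle wells and 100% = reference agonist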
ADAM10 inh – inhibitors of human ADAM10 | O14672 | recombinant ADAM10, EDANS/DABCYL FRET peptide cleavage, 3 h | inhibition, % at 7 µM | 370,000 compounds, 0.62% hits | AID 720582;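 active = inhibition above a per-campaign cutoff equal to the mean of compounds falling between control-based bounds plus 3 SD, cut at about 20% in these data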;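 note: 0% = DMSO wells while the 100% control is not disclosed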
proKLK7 act – activates the human kallikrein-7 zymogen; P49862; purified proKLK7, EDANS-DABCYL substrate fluorescence; 100% is mature enzyme control, 0% vehicle; activation, % at 7 µM; 370,000 compounds, 0.9% hits;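 active = activation above the mean of all tested compounds plus 3 SD, computed per campaign excluding outliers beyond control limits, cut at about 13% in these data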
rCAG binder – binds r(CAG) RNA repeats; r(CAG) RNA repeat, TO-PRO-1 dye displacement fluorescence; inhibition, % at 3 µM; 370,000 compounds, 1.3% hits; AID 651821;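 active = inhibition above the plate cutoff, the mean of all test compounds on that plate plus 3 SD, cut at about 35% in these data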;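 note: 0% = DMSO alone and 100% = 100 µM mitoxantrone as full dye displacement; higher means more dye released from RNA so lower well fluorescence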
ADAM17 inh – ADAM17 inhibition, QFRET primary screen. P78536. recombinant ADAM17, EDANS/DABCYL FRET peptide cleavage. inhibition, % at 6.95 µM. 370,000 compounds, 0.83% hits;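 active = inhibition above the mean of compounds lying between control limits plus 3 SD, set per campaign, cut at about 8.5% in these data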;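 note: 0% = DMSO-only wells as the low control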
Target sequence (P78536 215-824 limits assumed): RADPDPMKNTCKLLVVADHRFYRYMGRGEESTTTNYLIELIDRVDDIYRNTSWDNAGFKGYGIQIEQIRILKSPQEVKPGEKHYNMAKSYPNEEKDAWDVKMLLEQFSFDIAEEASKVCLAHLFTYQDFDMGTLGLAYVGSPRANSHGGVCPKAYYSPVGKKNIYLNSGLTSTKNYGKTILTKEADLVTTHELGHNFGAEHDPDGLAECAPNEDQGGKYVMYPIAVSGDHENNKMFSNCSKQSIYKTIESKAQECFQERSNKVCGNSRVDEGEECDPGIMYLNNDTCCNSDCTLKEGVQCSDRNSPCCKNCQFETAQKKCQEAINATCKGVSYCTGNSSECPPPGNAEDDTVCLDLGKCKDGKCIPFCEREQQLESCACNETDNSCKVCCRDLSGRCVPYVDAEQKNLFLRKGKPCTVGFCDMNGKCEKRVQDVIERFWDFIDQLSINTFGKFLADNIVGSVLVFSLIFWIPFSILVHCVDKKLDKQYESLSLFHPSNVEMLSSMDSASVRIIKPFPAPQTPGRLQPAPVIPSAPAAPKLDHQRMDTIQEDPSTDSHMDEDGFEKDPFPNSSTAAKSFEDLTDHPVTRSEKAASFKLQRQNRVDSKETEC
NR3A LBD binder – modulators (binders) of human NR3A ligand-binding domain. Tm shift relative to glycine control, % at 25 µM. AID 1259313. 340,000 compounds, 2.5% hits. NR3A LBD differential scanning fluorimetry, Tm shift; 0% = protein alone, 100% = glycine-bound protein;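 active = melting temperature shift of at least 10% of the positive control shift, at one fixed dose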
rCAG binder conf – r(CAG) RNA repeat binding, confirmation. shares compounds with rCAG binder. TO-PRO-1 dye displacement fluorescence. inhibition, % at 3 µM. 4,300 compounds, 70% hits;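 active = inhibition above a per-plate cutoff, the mean inhibition of sample wells plus 3 SD, cut at about 35% in these data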;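 note: loss of TO-PRO-1 fluorescence as compound displaces dye from 1x1 AA loop RNA; 0% = DMSO only wells and 100% = 100 µM mitoxantrone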
dCAG dye counter – DNA CAG dye complex inhibition counter-screen; AID 652068; 4,300 compounds, 94% hits; shares compounds with rCAG binder; inhibition, % at 3 µM; d(CAG) DNA oligo TO-PRO-1 dye displacement, fluorescence;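 active = inhibition above its plate's cutoff, the mean test-well inhibition plus 3 SD, cut at about 4.8% in these data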;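 note: 0% = DNA dye mix with DMSO and 100% = 100 µM mitoxantrone; hits displace the dye from DNA and so lower well fluorescence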
An asterisk follows results filed as active; i = inactive; nt = no result shown.

SMILES	AHR act	ADAM10 inh	proKLK7 act	rCAG binder	ADAM17 inh	NR3A LBD binder	rCAG binder conf	dCAG dye counter
O=C(O)c1ccccc1NC(=O)c1ccccc1Nc1ccccc1	1.0	3.4	-0.1	83.3*	-2.4	1.9	67.4*	29.0*
O=[N+]([O-])c1ccccc1C(=Nc1ccccc1)c1c(O)cc(O)cc1O	nt	3.1	0.0	45.4*	-2.4	nt	11.9	7.7*
CCC(C)n1c(NC(=O)c2ccccc2)c(C#N)c2nc3ccccc3nc21 (stereo not given)	7.5	-314.8	-4.7	38.1*	-82.2	3.0	68.2*	30.9*
CCOC(=O)Cn1cc(CN2C(C(=O)OC)CN(C3CC3)CCS2(=O)=O)nn1 (stereo not given)	nt	-0.2	-0.8	1.1	-1.6	nt	nt	nt
COc1ccc2nc(-n3c(O)c(C4=c5ccccc5=NC4=O)[nH]c3=S)sc2c1	23.4	4.6	-0.7	49.5*	-0.5	16.7*	93.6*	78.5*
CCCCC[C@@H]1C=C(C(=O)O)[C@H](c2ccc(F)cc2)N1S(=O)(=O)c1ccc(C)cc1	0.6	0.0	-0.7	59.5*	3.7	0.7	44.6*	14.2*
CCc1cc(=O)oc2cc(OS(C)(=O)=O)ccc12	8.8	-456.6	-13.4	5.0	-152.7	-0.9	nt	nt
Cc1ccc(-c2csc(NC(=O)c3ccc(F)cc3)c2C(=O)O)cc1	-3.2	0.8	-0.1	63.1*	-0.4	-7.0	39.2*	8.8*
COc1ccc(NC(=O)Nc2nc(C(N)C3CCCCC3)cs2)cc1 (stereo not given)	nt	6.0	-0.7	39.8*	8.0	nt	24.6	4.6*
COc1cccc(CNC(=O)CSc2nc(=O)n(Cc3ccncc3)c3c2CCC3)c1	0.7	-2.8	0.0	-3.4	-1.3	0.8	nt	nt
CCc1ccc([C@@H]2CC=C(C(=O)O)[C@H](c3ccc(C)cc3)N2S(=O)(=O)c2ccc(C)cc2)cc1	-0.9	-2.9	-0.4	79.0*	-2.7	-1.8	82.3*	49.7*
S=c1[nH]nc(-c2n[nH]c3c2CCC3)n1N=Cc1ccc(Br)s1	nt	4.2	0.5	21.7	2.5	nt	nt	nt
Cc1cc(C)c2oc(C(=O)Nc3ccc(S(=O)(=O)Nc4nccs4)cc3)cc(=O)c2c1	-2.4	0.8	0.3	67.9*	-1.3	1.1	64.4*	28.6*
CSc1ccccc1CNc1nc(NCC2CC2)nc2ccsc12	nt	-11.2	0.5	1.1	-1.7	nt	nt	nt
COC(=O)[C@]12C[C@H](CC(=O)NCCCCc3ccccc3)C(=O)N(CCC3=CCCCC3)C1=C[C@H](C1CCCC1)O[C@@H]2C	nt	1.9	-0.1	4.0	2.5	nt	nt	nt
Cc1ccc(NC(=S)NNc2ccc([N+](=O)[O-])cc2S(=O)(=O)Nc2ccccc2C(=O)O)cc1C	3.2	11.2	0.4	91.1*	4.2	26.1*	93.5*	70.3*
O=C(O)c1ccc(N/N=C/c2ccc(-c3ccc(Br)cc3)o2)cc1	5.4	-17.1	-0.3	48.7*	-6.2	-2.3	49.4*	14.0*
COc1ccc(N2C[C@@]3(O)CC[C@@H](O)[C@@H](OC)[C@@H]3[C@@]2(C)[C@H](O)CC=C(C)C)cc1	nt	-4.9	0.4	5.2	-2.9	nt	nt	nt
COc1cccc([C@@H]2CC=C(C(=O)O)[C@H](c3ccc(Cl)cc3)N2S(=O)(=O)c2ccc(C)cc2)c1	1.2	7.1	0.4	63.5*	0.3	0.5	62.3*	22.8*
CCOc1ccc(-n2c(SCC(=O)c3ccc4ccccc4c3)nnc2-c2ccco2)cc1	nt	6.2	-0.2	21.2	2.1	nt	nt	nt
O=[N+]([O-])c1ccc(N/N=C/c2sc(N3CCOCC3)nc2-c2ccccc2)c(S(=O)(=O)Nc2ccccc2Cl)c1	nt	4.3	-0.3	6.3	0.3	6.6	nt	nt
N=c1c(S(=O)(=O)c2ccc(Cl)cc2)cc2c(=O)n3ccccc3nc2n1Cc1ccco1	1.4	i	-23.3	36.2*	-485.0	-0.2	55.6*	25.1*
CC(O)(c1ccccc1)c1nc(/C=C/c2ccccc2)cs1 (stereo not given)	nt	14.7	-0.5	1.8	4.4	nt	nt	nt
O=C1c2ccccc2C(=O)N1C1C(=O)N2CCSC12C(=O)OCc1ccccc1 (stereo not given)	nt	-19.7	-0.7	1.9	4.1	-1.0	nt	nt
COc1ccc(OC)c(NC(=O)Nc2cc(C(=O)O)ccc2C)c1	-0.1	-0.1	-0.3	1.7	0.0	-0.9	nt	nt
SMILES	AHR act	ADAM10 inh	proKLK7 act	rCAG binder	ADAM17 inh	NR3A LBD binder	rCAG binder conf	dCAG dye counter
COc1ccc(-c2csc(NC(=O)c3ccccc3Br)c2C(=O)O)cc1	9.1	9.8	-0.3	54.6*	-5.4	-6.1	36.5*	10.4*
CCOC(=O)c1c(NC(=O)c2ccccc2C(=O)O)sc2c1CCCC2	4.0	-3.8	0.2	55.2*	-1.7	-1.8	46.3*	16.2*
N#CC1=C(N)SC(N)=C(C#N)C1c1cccc(Oc2ccccc2)c1	0.8	7.9	0.1	60.4*	1.9	9.3	33.8	11.5*
Cc1ccc(Cn2cc(CN(C(C)(C)C)S(=O)(=O)c3ccc(F)cc3Br)nn2)cc1	nt	-5.3	0.5	6.1	-3.2	nt	nt	nt
Cc1noc(NS(=O)(=O)c2ccc(NC(=O)c3ccc(OC(C)C)cc3)cc2)c1C	-0.3	0.7	0.6	43.9*	-0.7	-21.1	25.6	3.8
CCc1ccc(-c2csc3ncn(Cc4ccc(C(=O)O)cc4)c(=O)c23)cc1	-1.1	6.3	0.1	34.8*	0.5	-1.3	29.2	7.7*
COc1ccccc1NS(=O)(=O)c1ccc(C)c(C(N)=O)c1	-0.3	4.7	0.8	1.3	-1.4	0.3	nt	nt
COc1ccc2c(c1)C1(Nc3ccccc3-c3nc4ccccc4n31)C(=O)N2 (stereo not given)	1.3	-19.8	0.3	7.3	0.2	-15.3	nt	nt
CCCCC[C@@H]1C=C(C(=O)O)[C@H](c2cccc(C)c2)N1S(=O)(=O)c1ccc(C)cc1	1.0	-7.4	-0.6	66.6*	-2.3	-0.5	49.7*	15.7*
Cc1ccc(C)c(NC(=O)CSc2sc3c(O)cc(=O)[nH]c3c2C#N)c1	6.0	-10.1	0.0	51.1*	3.4	-4.5	29.0	11.2*
Cc1nc(NC(=O)c2cc3ccccc3o2)sc1C	-8.9	10.9	0.2	5.6	1.9	-2.9	nt	nt
COc1ccccc1CC1CC(=O)N(c2cccc(Cl)c2C)C1=O (stereo not given)	3.6	-4.4	0.5	-2.4	0.5	0.2	nt	nt
C[C@H]1[C@@H](OC(=O)NCc2ccccc2Cl)CC[C@@]23CCCN2C(=O)CCC[C@@H]13	nt	-12.0	nt	nt	-6.5	nt	nt	nt
COc1cccc2sc(Nc3nnc(-c4ccccc4Cl)o3)nc12	62.6*	-93.2	0.8	45.8*	-17.0	-8.2	44.1*	14.3*
COc1ccc(-c2cccc3[nH]c4c(c23)CCN2C(=O)[C@H]3[C@H](C)ON(C)[C@H]3C[C@@H]42)cc1	nt	i	-36.5	10.2	-165.9	nt	nt	nt

Compound activity (PubChem)
